Results from PubChem BioAssay AID743398 (Broad Institute, 2014).
The campaign covered roughly 300,000 compounds. About 3,600 (1.2%) were called active. Shown is part of a subset that was picked to be rich in actives. Values without a mark were called inactive. Cut-off read from the data, not from the text of the source: active = activation above about 30% (passing the limit was not always enough); inconclusive = no clear call, values can overlap the other calls.

experiment: activation of beta-catenin signaling reporter – cell-based, plate reader, single point, primary screen (AID 743398); settings: Wnt/beta-catenin reporter cell assay, activator, at 9.35 µM, stronger effect = higher value;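 note: 0% = neutral control wells and 100% = positive control wells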

| Structure (SMILES) | activation |
| --- | --- |
| O=C(/C=C/c1ccccc1)Nc1nnc(SCC(=O)c2ccc3ccccc3c2)s1 | -11.8% |
| O=C(NN=Cc1ccc(N2CCOCC2)cc1)c1cc2ccccc2cc1O | -3.76% |
| COC(=O)c1cc2c(c3c4ccccc4n(S(=O)(=O)c4cccc(C)c4)c13)C(=O)N(Cc1ccccc1)C2 | -4.66% |
| CSCCNC(=O)c1ccc2nc(Cc3ccccc3F)oc2c1 | 42.9% (active) |
| O=C(NC1CCCC1)c1cc(-c2ccccc2)on1 | 46.9% (active) |
| O=C(NCCCn1ccnc1)c1cc(-c2ccccc2)on1 | 113% (active) |
| O=C(Nc1ccc(Cl)cc1)C1Cc2c(-c3ccc4c(c3)OCO4)ccnc2O1 (stereo not drawn) | -2.4% |
| Cc1[nH]nc2c1C(c1ccc(Br)cc1)NC2=O (stereo not drawn) | 1.31% |
| COC(=O)c1sc(-c2ccc(C(C)(C)C)cc2)cc1NC(=O)/C=C/C(=O)O | 34.5% (active) |
| O=C(c1cc(-c2ccccc2O)on1)N1CCCC1 | 57.5% (active) |
| COc1ccc(CN2CCC(C)(Oc3cccc(F)c3)C2)c2ccccc12 (stereo not drawn) | -4.58% |
| O=C(NCc1cccc(C(F)(F)F)c1)c1ccc2sc(COCCO)nc2c1 | 0.012% |
| O=C(O)CCCCc1nc2ccccc2s1 | -1.61% |
| CCOC(=O)C1(C)CCCN(C(=O)c2cccc(Cl)c2)C1 (stereo not drawn) | -1.09% |
| Cc1ccc(Cc2nc(-c3cccc(C)c3)no2)cc1 | 16.6% |
| Cc1ccccc1C(=O)N[C@H](C(=O)N1CCC[C@H]1C(=O)NCc1ccccc1)C(C)C | -3.2% |
| COc1cc(N=Cc2c(O)c3ccccc3oc2=O)c(OC)cc1Cl | -0.517% |
| Cc1ccc(OC(=O)c2c(C)nn(-c3ccccc3)c2C)cc1 | 57.6% (active) |
| CCc1nc2c(OCCOc3ccccc3)cccn2c1N(C)C(=O)c1cccs1 | -2.69% |
| Cc1cc(C)n2c(Nc3c(C)cccc3C)c(CCc3ccccc3)nc2n1 | -1.15% |
| COc1ccc(NC(=O)C2(C)Cc3c(-c4cccc(NC(C)=O)c4)ccnc3O2)cc1OC (stereo not drawn) | -0.993% |
| CC(C)CNC(=O)c1cc(-c2ccc(Br)cc2)on1 | 26.3% |
| Cc1ccc(Cl)cc1NC(=O)c1ccccn1 | -3.27% |
| O=C(NCc1ccccc1Cl)c1csc([C@@H]2O[C@H](CO)[C@@H](O)[C@H]2O)n1 | -2.52% |

| Structure (SMILES) | activation |
| --- | --- |
| Cc1sc2ncnc(N3CCC(C(=O)NNC(=O)c4ccc(F)cc4)CC3)c2c1C | 3.2% |
| COc1cccc(NC(=O)Nc2ccc(F)cc2)c1 | 4.29% |
| COc1cccc(-c2cc3nc(NCCOc4ccccc4Cl)n(C)c(=O)c3s2)c1 | 0.348% |
| COc1ccc(-c2cc3c(c4c2ccn4C)C2CCC3C2)cn1 (stereo not drawn) | -0.553% |
| Cc1ccc([C@H]2N[C@]3(CCCN(Cc4ccccc4)C3=O)[C@H]3C(=O)N(Cc4ccccc4)C(=O)[C@@H]23)cc1 | -1.11% |
| COc1ccccc1N=Cc1c(O)c2ccccc2oc1=O | 59% (active) |
| Cc1cc(C(=O)COc2ccccc2Cl)c(C)n1C1CC1 | -1.86% |
| COC(=O)[C@]12CCCCC=C1N(Cc1ccccc1)C(=O)[C@H](CC(=O)NCc1ccc(C)o1)C2 | -1.58% |
| CCN1C(=O)[C@@H]2[C@@H]3CN(S(=O)(=O)c4ccccc4C)[C@@H](c4ccc(Cl)cc4)[C@@H]3C(=O)C[C@@H]2C1=O | -1.76% |
| COc1cc(/C=C2/C(=O)ON=C2C)ccc1OCc1ccccc1F | 48.1% (active) |
| Cc1ccc(NC(=O)CN(C)CC(=O)Nc2cccc(F)c2)cc1[N+](=O)[O-] | -4.16% |
| Cc1cccc(N2C(=O)c3ccc(C(=O)Nc4cccc(C(=O)O)c4)cc3C2=O)c1 | 3.97% |
| COC(=O)c1ccc(-n2cnc3ccccc32)nc1 | 41.6% (active) |
| CCc1c(C)nc2cc(C)[nH]n2c1=O | -2.02% |
| Cn1c(CCN2CCCC2)nc2cc(NS(=O)(=O)c3ccccc3)ccc21 | 2.48% |
| O=C(NC(=O)c1ccccc1)Nc1ccccc1O | 40.2% (active) |
| CC(=O)c1ccc(-c2cnc3c(NC=O)cc(-c4cccc(NS(C)(=O)=O)c4)cn23)cc1 | 1.57% |
| O=C(NN=Cc1ccco1)C(=O)Nc1ccc(Cl)c([N+](=O)[O-])c1 | -3.58% |
| Cc1csc(NC(=O)C2=COCCO2)n1 | 5.46% |
| O=C(CSc1nc2ccccc2o1)N/N=C/c1ccccc1C(=O)O | 25.7% |
| Cc1cc(C)c[n+](-c2nc3ccccc3nc2[N-]S(=O)(=O)c2cccs2)c1 | -2.64% |
| O=C(O)c1cc([N+](=O)[O-])c(Nc2cccc3ccccc23)c([N+](=O)[O-])c1 | 0.153% |
| CC1CCN(C(=O)c2ncn3c2C(=O)N[C@@H](C)C3)CC1 | -1.28% |
| CS(=O)(=O)N1CCc2nc(-c3ccccc3)sc2C1 | 35.7% (active) |

| Structure (SMILES) | activation |
| --- | --- |
| Cc1sc2ncnc(N3CCC(C(=O)Nc4ccc(F)cc4Cl)CC3)c2c1C | -1.16% |
| CCOc1ccccc1C(=O)N1CCC[C@@H]1C(=O)N1CCC[C@H]1C(=O)NCc1ccccc1 | 1.73% |
| Cc1nc(NC(=O)C2CCCCC2)sc1C | 37.5% (active) |
| Clc1ccc(Nc2nc(-c3cccs3)cs2)nc1 | 25.2% |
| O=S(=O)(Nc1ccc2cn[nH]c2c1)c1ccccc1 | -1.72% |
| CCOC(=O)c1cc(-c2sc(NC(=O)c3ccccc3)nc2C)n(-c2ccc(Br)cc2)n1 | -1.56% |
| COc1cccc(CC(=O)N2CCN(C(=O)C(=O)c3cccc(C(F)(F)F)c3)CC2)c1 | -3.95% |
| O=C(Cc1ccc(Cl)cc1)c1ccccc1 | 39.9% (active) |
| CCCc1cc(C(=O)Nc2ccc(C(=O)OC)cc2)cs1 | 0.573% |
| Cc1cc2c(cc1C)N1C(=O)c3cc4ccccc4cc3NC(=O)C1C(=O)N2 (stereo not drawn) | -1.58% |
| COc1cccc(-c2nc3cc(C)ccc3o2)c1 | 40.6% (active) |
| Cc1sc2ncnc(N3CCC(C(=O)Nc4nc5ccc(Cl)cc5s4)CC3)c2c1C | 38.3% (active) |
| Nc1ccc(N=Nc2ccccc2Cl)c(N)n1 | 37.3% (active) |
| O=C(c1ccc(F)cc1)n1c(=S)nc2ccccn21 | 55.5% (active) |
| CN(Cc1ccccc1)C(=O)CSc1nc2ccccc2[nH]1 | 12.8% |
| COc1ccc(-c2[nH]ncc2CN(C)Cc2cccnc2)c(F)c1 | 8.31% |
| COc1ccc(OCC(=O)Nc2nnc(-c3ccco3)s2)cc1 | -4.19% |
| CS(=O)(=O)c1ccc(Cl)c(NC(=O)Nc2ccccc2)c1 | 1.45% |
| COc1ccc(OC)c(NC(=O)C2CCCN2S(=O)(=O)c2ccc3c(c2)CC(C)N3C(C)=O)c1 (stereo not drawn) | -5.88% |
| CCCCn1nnnc1C(c1ccccc1)N1CCN(c2ccccc2OC)CC1 (stereo not drawn) | 1.03% |
| CC(C)(C)n1cnnc1Sc1ccc([N+](=O)[O-])cn1 | 37.4% (active) |
| NC(=O)c1ncn([C@@H]2O[C@H](C(=O)O)[C@@H](O)[C@H]2O)n1 | 3.51% |
| Clc1ccc(N/N=C/c2cccs2)nn1 | 3.73% |
| Cc1cccc(OCCC(=O)Nc2ccccc2C(N)=O)c1 | 1.98% |

| Structure (SMILES) | activation |
| --- | --- |
| CCOC(=O)[C@]12CCCC=C1N(Cc1ccc(Cl)cc1Cl)C(=O)[C@H](CC(=O)N1CCCCC1)C2 | -0.046% |
| O=C(Nc1ccc(Cl)c(C(F)(F)F)c1)C1Cc2c(-c3ccccc3Oc3ccccc3)ccnc2O1 (stereo not drawn) | -4.6% |
| Nc1ncnc2c1ncn2C1OC(CO)CC1O (stereo not drawn) | 0.661% |
| COc1ccc(N=Nc2ccc(O)c(P(=O)(c3ccccc3)c3ccccc3)c2)cc1 | 1.19% |
| Nc1[nH]c(C(=O)c2ccccc2)c(-c2ccc(Cl)cc2Cl)c1C(=O)c1ccccc1 | 3.74% |
| CC1CCCN(c2cccc3c2S(=O)(=O)N(Cc2ccc(F)cc2)[C@@H](C)[C@H](c2ccccc2)O3)C1 (stereo partly drawn) | -2.02% |
| CC1CCCC(C)N1C(=O)COC(=O)c1ccccc1C(=O)c1ccccc1 (stereo not drawn) | -3.33% |
| COc1ccccc1-c1cc(C(=O)N2CCCCC2)no1 | 0.293% |
| O=C(c1cc(COc2cccc(C(F)(F)F)c2)on1)N1CCSCC1 | 1.55% |
| COc1cc(Cl)ccc1OCc1cc(C(=O)N2CC[C@@H]3CCCC[C@H]3C2)no1 | 18.3% |
| O=S1(=O)c2ccc(Br)cc2-n2nncc2CN1Cc1cccc(Cl)c1 | -0.853% |
| CS(=O)(=O)/C(C#N)=C/c1cccn1S(=O)(=O)c1ccc([N+](=O)[O-])cc1 | -1.05% |
| COc1ccc(-c2nnc(-c3ccc4ccccc4c3)o2)cc1 | 3.21% |
| CCOC(=O)N1CCN(C(=O)COc2ccc3oc4c(c3c2)CCCC4)CC1 | -0.344% |
| O=C(CSc1ccc([N+](=O)[O-])cn1)Nc1ccc(N2CCOCC2)c(Cl)c1 | -0.66% |
| CCc1cc(-c2nnn(CCC3COCCO3)c2CC)ccc1-c1cn(Cc2ccc3ccccc3c2)nn1 (stereo not drawn) | -3.93% |
| CCOc1cc(/C=C2\C(=N)N3N=C(C)SC3=NC2=O)ccc1OCCOc1ccccc1 | 0.097% |
| COC(=O)C1=C(C)N(Cc2cccc(C(F)(F)F)c2)C(=NCc2ccccc2)NC1c1ccc(Cl)cc1 (stereo not drawn) | -31.1% |
| COc1ccc(O)c(/C=N/N=C/c2cccc([N+](=O)[O-])c2)c1 | 5.49% |
| COC(=O)[C@H](CC(C)C)NC(=O)N1CCCCC1C (stereo partly drawn) | 39.6% (active) |
| Cc1cc(N2CCN(C(=O)OC(C)(C)C)C[C@H]2C)ccc1N1CCN(Cc2ccccc2)[C@H](C)C1 | -18.5% |
